Bioassay records (PubChem BioAssay)
Only some compounds are listed: those with a hit (about 1.6% of all), similar ones and a draw of the others.
Mito fusion yeast: qHTS Assay for Small Molecule Inhibitors of Mitochondrial Division or Activators of Mitochondrial Fusion | S. cerevisiae fusion-defective mutant growth rescue, CellTiterGlo 48 h | Potency, µM (series often up to 46.1 µM), usual class: activators | actives 0.23% (n = 320,000) | AID 485298, 2010; further: nearly all actives have a fitted effect of over 45% in size
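Luminescent cell viability in 1536-well qHTS format served as the measure of rescued growth in ts fusion-mutant S. cerevisiae cultured on non-fermentable YPEG for 48 hours at 37C.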
gsp ag: qHTS for Agonist of gsp, the Etiologic Mutation Responsible for Fibrous Dysplasia/McCune-Albright Syndrome: qHTS; gsp mutant cells, cAMP HTRF, 30 min; Potency, µM (doses to about 76.9 µM), hits mostly activators; actives 0.13% (n = 340,000); AID 624287, 2012; active means well fitted activation curve with a large enough effect; inconclusive means small, poorly fitted or top-dose-only effect, or another doubt; inactive means no such curve, though single readings can be large or run the other way; cell line not stated here;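 further: phosphodiesterase inhibitor Ro 20-1724 added with compounds to block cAMP breakdown; nearly all actives have a fitted effect of over 60% in size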
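Cells stably selected in G418 were plated at 2000/well, grown 16-24 hr, then given compounds in DMSO with the PDE inhibitor […] (300 uM solution added) for 30 min at 37C; cAMP was read by HTRF.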
FUS suppressor: qHTS for Suppressors of FUS Proteinopathy: Primary screen using FUS-linked yeast assay; AID 1347120, 2019; actives 0.24% (n = 390,000); S. cerevisiae FUS-expressing, growth rescue, OD600, 24 h; Potency, µM (series often up to 76.6 µM), actives largely listed as activators; further: nearly all actives have a fitted effect of over 55% in size
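Toxicity suppression screen in FUS-yeast. Cells induced with 2% galactose, starting OD 0.005, treated 24hr at 30C with compounds at multiple final concentrations; growth by OD600.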
12-LOX inh: Primary qHTS assay for inhibitors of human arachidonate 12S-lipoxygenase (ALOX12): Round 2 | Polyunsaturated fatty acid lipoxygenase ALOX12 (Homo sapiens), P18054 | purified 12hLO, xylenol orange hydroperoxide absorbance | Potency, µM (doses to about 108 µM), hits mostly inhibitors | actives 1.1% (n = 580,000)
Target sequence (P18054 whole entry, looked up): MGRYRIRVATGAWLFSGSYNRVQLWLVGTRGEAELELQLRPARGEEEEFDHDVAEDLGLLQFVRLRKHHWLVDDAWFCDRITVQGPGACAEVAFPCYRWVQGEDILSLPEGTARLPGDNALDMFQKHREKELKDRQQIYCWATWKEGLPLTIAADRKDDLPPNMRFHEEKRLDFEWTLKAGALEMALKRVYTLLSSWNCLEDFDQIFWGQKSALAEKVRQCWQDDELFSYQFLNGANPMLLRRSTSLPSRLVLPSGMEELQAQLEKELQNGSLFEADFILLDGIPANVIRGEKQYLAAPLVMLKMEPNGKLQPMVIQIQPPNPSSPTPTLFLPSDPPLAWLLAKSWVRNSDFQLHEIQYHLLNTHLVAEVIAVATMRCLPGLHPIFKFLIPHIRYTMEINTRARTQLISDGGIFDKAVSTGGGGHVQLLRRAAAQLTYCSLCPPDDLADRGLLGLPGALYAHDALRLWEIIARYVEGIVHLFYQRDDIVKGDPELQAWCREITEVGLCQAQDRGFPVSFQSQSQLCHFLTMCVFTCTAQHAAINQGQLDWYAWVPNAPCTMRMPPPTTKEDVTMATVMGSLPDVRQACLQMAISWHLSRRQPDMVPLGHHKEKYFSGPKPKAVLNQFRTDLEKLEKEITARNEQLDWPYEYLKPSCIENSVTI
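Purified human 12hLO at 150 nM in 25 mM Hepes, 0.01% Triton X-100, pH 7.0, preincubated 15 min at room temperature with compound. Reaction started with 40 uM arachidonic acid, 30 min at room temperature. Hydroperoxide measured by Fe-xylenol orange, 573/405 nm absorbance ratio.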
gsp antag: qHTS for Antagonists of gsp, the Etiologic Mutation Responsible for Fibrous Dysplasia/McCune-Albright Syndrome: qHTS | actives 0.4% (n = 340,000) | gsp-mutant cells, cAMP HTRF, 30 min | Potency, µM (series often up to 76.9 µM), actives largely listed as inhibitors | AID 624288, 2012; calls by dose curve; cell line not stated here;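 further: intracellular cAMP measured with PDE inhibitor Ro 20-1724 present during compound exposure; nearly all actives have a fitted effect of over 65% in size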
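Cells in G418 medium, seeded 16-24 h, 37C; buffer exchange to DPBS + 1 mM CaCl2, 0.5 mM MgCl2, 0.05% BSA; cpds in DMSO + […] (300 uM stock), 30 min 37C; HTRF cAMP detection.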
A number is an active result; - = inactive; ? = inconclusive; . = no result given; [ ] = remark or other dose. Unless noted, the call rests on the fitted dose curve; in most records, active means well fitted curve in the direction sought with a large enough effect; inconclusive means small, poorly fitted or top-dose-only effect, or another doubt; inactive means no such curve, though single readings can be large; an effect the other way counts as inactive or inconclusive.

SMILES	Mito fusion yeast	gsp ag	FUS suppressor	12-LOX inh	gsp antag
O=Cc1ccc(Sc2ccccc2)cc1	.	.	.	-	.
CC(C)CC(=O)n1sc(NC(=O)c2ccccc2)nc1=O	-	-	.	-	28µM
Cc1cccc(OCC(=O)NC2CCN(C(=O)c3cc4c(=O)[nH]c(C)cn4n3)CC2)c1	.	.	.	-	.
O=C(NC1CC1)c1cccc(NS(=O)(=O)c2ccc(Cl)cc2C(F)(F)F)c1	.	.	.	-	.
CC(=O)c1ccc(NC(=O)CN2CCN(CC(=O)Nc3ccc(C(C)=O)cc3)CC2)cc1	-	-	-	-	-
CC(=O)N1CCC2(CC1)CN(Cc1ccncc1)Cc1ccccc1O2	.	.	.	-[6.33 µM]	.
Cc1nn(C)c(C)c1CC(=O)N1CCN(S(=O)(=O)c2c(C)noc2C)CC1	.	.	.	-	.
COc1ccc(-n2cnc(=S)[nH]c2=S)cc1	.	-	-	22µM	-
CCN(C(=S)Nc1ccc(Oc2ccccc2)cc1)c1ccccc1	-	-	.	50µM	-
Cc1cccc(Nc2nc(-c3cc4ccccc4oc3=O)cs2)c1	.	.	.	39.8µM	.
O=C(NC(=S)Nc1ccc(S(=O)(=O)NC2CCCCC2)cc1)c1cccs1	-	-[15.4 µM]	?	16µM	-
COc1ccccc1NS(=O)(=O)c1cccc(NC(=O)Nc2cccc(Cl)c2)c1	-	-	.	-	32µM
Fc1ccc(N/N=C2/CCSc3sccc32)c(F)c1	-	-[15.4 µM]	-	35.5µM	-
Cc1cccc(C(=O)NNC(=S)NC(=O)/C=C/c2cccs2)c1	.	.	.	35µM	.
O=C(NCCN1CCc2ccccc2C1)c1ccc(F)cc1Cl	.	.	.	-	.
CCOCCCNC(=O)c1cc2c(=O)[nH]c(-c3ccccc3)cn2n1	.	.	.	-	.
O=C1CCc2c(Cl)cc(Cl)c(O)c21	.	.	.	5.6µM	.
Cc1[nH]c2c(C(=O)N3CCC(C)CC3)cccc2c1C	.	.	.	-	.
C/C(=N\NC(=O)c1ccc(C(C)(C)C)cc1)c1ccc(C)cc1	.	.	.	-	.
CC1CCc2sc(C(=O)N/N=C3/CCCCc4ccccc43)cc2C1 (stereo not given)	.	.	.	1.26µM	.
CC(C)[C@H](NC(=O)C12CC3CC(CC(C3)C1)C2)C(=O)O	.	.	.	56µM	.
COC(=O)c1ccc(COc2ccc(C(=O)c3ccc(Cl)cc3)cc2)cc1	.	.	.	-	.
COc1cccc(CN(C)C(=O)CN2CCC(c3nc4ccccc4s3)CC2)c1OC	.	.	.	-	.
O=C(/C=C/c1ccc(-c2ccccc2Cl)o1)c1ccccc1	.	.	.	20µM	.
CCCSc1ccccc1C(=O)Nc1cccc(C)c1C	.	.	.	25.1µM	.
SMILES	Mito fusion yeast	gsp ag	FUS suppressor	12-LOX inh	gsp antag
Cc1nnc(-c2cccc(Br)c2)c2cn(-c3ccc(Br)cc3)nc12	-	-	.	-	?
CCCCCN1CCN(c2nc3c(c(=O)[nH]c(=O)n3C)n2Cc2ccc(Cl)cc2Cl)CC1	.	.	.	-	.
CCc1ccc(CCC(=O)NNc2cccc(Cl)c2)cc1	.	.	.	15.8µM	.
CCn1nnc2cc(C(=O)Nc3nc(-c4ccc5c(c4)CCC5)cs3)ccc21	.	.	.	-	.
C#CCN(C)C(=O)[C@@H](C)C1CC[C@@]2(C)Cc3sc(NC(=O)C4CC4)nc3[C@@H](C)[C@@H]2[C@H]1O (stereo not given in full)	.	.	.	112µM	.
O=C(O)c1ccc(N=N/C(=N\Nc2ccc(C(=O)O)cc2)c2ccccc2)cc1	-	-	-	-	-
Cc1cccc(NC(=O)COc2cccc3c2CCN(C)C3=O)c1C	-	-[15.4 µM]	-	-	-
COc1ccc(C)cc1NC(=O)Cn1c(C)nc2c(sc3cccc(F)c32)c1=O	.	.	.	-	.
O=C1CC(c2ccc(Cl)cc2)CC(=O)C1CS(=O)(=O)c1ccccc1 (stereo not given)	-	-[15.4 µM]	?	35.5µM	-
O=C(O)c1ccc(-c2sc(Nc3ccccc3)n[n+]2-c2ccccc2)cc1	-	.	-	?	-
COC(=O)c1cccc(-n2sc3ccccc3c2=O)c1	-	-	-	1.3µM	?
CCOC(=O)c1cc2cc(C(=O)O)ccc2[nH]1	.	.	.	16µM	.
O=C(CCc1ncc(-c2ccccc2F)o1)N1CCSCC1	.	.	.	-	.
O=C(O)c1cccn1-c1ccccc1	.	.	.	-	.
O=C(Nc1cccc(Cl)c1)Nc1cccc(Cl)c1	-	-	-	-	35µM
Cc1ccccc1C(=O)NCC(=O)NCCc1c[nH]c2ccccc12	.	.	.	-	.
OCCCNC(=S)Nc1ccc(Cl)cc1	.	.	.	50.1µM	.
CCOc1cc(/C=N/NC(=O)c2nn(C)cc2Br)ccc1OCc1ccccc1Cl	3.98µM	-	.	-	?
CCOC(=O)C1C(=O)C=C(c2ccccc2)CC1c1ccccc1 (stereo not given)	.	-	-	-	-
COc1cc2c(cc1OC)-c1c(c(C(=O)N3CCCC3)nn1-c1ccccc1Cl)C2	.	.	.	-	.
COc1ccc(S(=O)(=O)N2CCC(C(=O)N[C@@H](C)C(=O)NC3CC3)CC2)cc1	-	?	-	-	-
COc1ccccc1NC(=O)C(C)OC(=O)c1cc2ccccc2[nH]1 (stereo not given)	?	-	-	?	35µM
CCCCC(=O)Nc1sccc1C#N	.	.	.	-	.
Cc1sc(/N=C/c2ccc(Br)cc2)c(C#N)c1C	.	.	.	18µM	.
COc1cc2c(cc1OC)-c1cc(NC3CCCCC3)nc(=O)n1CC2	-	-	-	25µM	-
SMILES	Mito fusion yeast	gsp ag	FUS suppressor	12-LOX inh	gsp antag
Cc1nnc2sc(SCC(=O)N3CCCCC3)nn2c1=O	-	28µM	-	-	-
Cc1ccnc(NC(=O)c2cc(C)nc3ccccc23)c1	.	.	.	-	.
CC1CC1c1ccc(/C=C/C(=O)N(Cc2ccccc2)C2CC2)o1 (stereo not given)	.	.	.	8.9µM	.
O=C(Cc1ccc(Cl)cc1)NCCc1cccc2cccnc12	.	.	.	-	.
CC(=O)Nc1ccc(Nc2nc(-c3cc4ccccc4oc3=O)cs2)cc1	-	-[15.4 µM]	-	?	?
Cc1ccc(C2NC(=O)c3c(sc(C)c3C)N2)c(O)c1 (stereo not given)	-	-	-	40µM	-
Cc1ccc2nc(-c3ccc(C)o3)cc(C(=O)O)c2c1	.	.	.	5.01µM	.
S=c1[nH]nc(-c2ccc(Cl)cc2)n1-c1ccc(Cl)cc1	-	-[15.4 µM]	-	10µM	-
O=C(Nc1nc(COc2ccccc2)cs1)c1ccccc1F	15.8µM	-	-	-	-
